Only some compounds are listed: those with a hit (about 20% of all), similar ones and a draw of the others.
Pf growth 96h: P. falciparum growth inhibition at 96 hour, primary screen for plastid delayed-death inhibitors; P. falciparum luciferase reporter growth, 96 h; actives 6.9% (n = 320,000); Potency, µM (titrated, usually from 28.7 µM), for the others: at the top dose activity change, negative = inhibition, actives largely listed as inhibitors; note: potency is the fitted concentration of half-maximal effect; % is set by controls: 0 for no effect and ±100 for the full control effect
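Readout is luminescence from an integrated firefly luciferase in P. falciparum. Red cells, 2% hematocrit and 0.05% parasitemia final, were cultured with compound through two parasite generations (96 hours) at 37 C, 5% CO2.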
CHX counter: counter-screen for Shiga toxin inhibitors: cycloheximide protein synthesis inhibition | cell reporter, cycloheximide protein synthesis inhibition counterscreen | max response, % | actives 12% (n = 300,000); in the data active = max response mostly above about 13%, no sharp cut-off; inactive = mostly below about 14%; note: read at 38.3 µM for the half of the compounds with a filed dose; 0% is about no effect
Shiga inhibitor: inhibitors of Shiga toxin in Vero cells; actives 9.2% (n = 290,000); Vero cells, Shiga toxin protein synthesis inhibition reporter; inhibition, % at 38.7 µM; in the data active = inhibition mostly above about 28%, no sharp cut-off; inactive = mostly below about 43%; note: 0% is about no effect
Pf growth 48h: inhibits P. falciparum growth in the first generation, 48 h; Potency, µM (highest dose often 28.7 µM), inactives show at the top dose activity change, negative = inhibition, hits mostly inhibitors; actives 5.9% (n = 310,000); P. falciparum luciferase growth in erythrocytes, 48 h; note: potency is the fitted concentration of half-maximal effect; % is set by controls: 0 for no effect and ±100 for the full control effect
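Cell-based growth assay: transgenic P. falciparum expressing firefly luciferase, cultured in red cells within RPMI 1640 containing 0.5% w/v Albumax, 24 mM bicarbonate and gentamycin. A drop in luciferase activity indicates inhibition.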
HCMV inh: blocks human cytomegalovirus replication; activity change, negative = inhibition, % at 57.5 µM; actives 4.5% (n = 410,000); HFF cells, HCMV-luciferase reporter, 72 h; stronger effect = lower value; in the data active = activity change below about -60%; inconclusive = no clear call, values can overlap the other calls; inactive = above about -39%; note: % is set by controls: 0 for no effect and ±100 for the full control effect
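After 16 h attachment at 37C, HFF cells received test compound and HCMV-luciferase (1 PFU/cell); reporter luminescence read 72 h later, data normalized against buffer-only and known inhibitor Salinomycin.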
Starred values were filed as active, the others as inactive; ? = inconclusive; · = not tested or not shown; ! = a repeat was not active; [ ] = dose if it differs, or a comment. Unless noted, calls come from the whole dose curve; as a rule, active = well fitted inhibition curve with a large enough effect; inconclusive = small, poorly fitted or top-dose-only effect, or another doubt; inactive = no such curve, though single readings can be large or run the other way.

SMILES | Pf growth 96h | CHX counter | Shiga inhibitor | Pf growth 48h | HCMV inh
COc1ccc(C2C(C(=O)NCc3cccnc3)c3ccccc3C(=O)N2C)cc1OC (stereo unspecified) | -10.1% | 7.8 | -36.7 | 4.5% | 1.0
O=C(CSc1nc(-c2cccs2)cc(C(F)(F)F)n1)Nc1ccccc1Cl | · | · | · | · | -17.2
CCNc1nc(NCC)nc(N(C)/N=C/c2ccco2)n1 | 1.47µM* | 5.2 | -6.4 | ? | -22.6
CC(C)N1CC=C2C(C#N)=C(N)C(C#N)(C#N)C(c3ccccc3)C2C1 (stereo unspecified) | -7.3%[5.75 µM] | -1.5 | -9.5 | -26.7% | -8.4
O=C(Nc1ccc(Cl)cc1Cl)c1n[nH]c(Cn2cncn2)n1 | 54.0% | 12.4 | 5.4 | 34.8% | 90.9
O/N=C/c1ccc2cccc(O)c2n1 | ? | 7.8* | 44.1* | -12.0% | -6.5
O=C(Nc1cccc(O)c1)c1noc2c1CCCCC2 | · | 22.2 | -7.9 | 26.2% | -60.6*
O=C(Nc1nc2c(s1)CCCC2)C1COc2ccccc2O1 (stereo unspecified) | ? | 38.1* | 45.2* | 70.1% | -15.5
COCCCNC(=O)C1CCN(Cc2nc(-c3ccc(OC)c(OC)c3)oc2C)CC1 | · | · | · | · | 18.1
COC(=O)c1ccc(NS(=O)(=O)N(C)C)cc1 | -0.1% | -1.8 | -12.7 | -5.1% | -0.7
CC1CCc2cc(F)cc3c(O)c(C(=O)NCCN(C)C)c(=O)n1c23 (stereo unspecified) | 9.28µM* | -3.4 | -3.3 | 0.0% | 1.7
Nc1nc(CN2CCN(c3ccccn3)CC2)nc(Nc2ccc(Cl)cc2)n1 | ? | 12.0 | 12.7 | ? | -30.0
COc1ccc(-c2n[nH]c(C)c2-c2cnn(-c3ccccc3)c2)c(O)c1C | ? | -1.7 | -1.6 | -0.8% | -77.4*
CCOC(=O)C1=C(C)N=C2SCCC(=O)N2[C@@H]1c1cccs1 | 6.1% | -2.0 | -5.5 | 10.4µM* | -19.2
Cc1c(C(=O)N2CC(C)OC(C)C2)[nH]c2ccc(Br)cc12 (stereo unspecified) | 13.1µM* | -1.7 | -4.4 | ? | -9.9
CCOc1ccc2nc(/N=C/c3c(C)[nH]n(-c4ccc(C)cc4)c3=O)sc2c1 | -8.7% | 32.9* | 33.3 | 61.3% | 142.5
COC(=O)C(O)(c1ccc(NC(=O)c2cccs2)cc1)C(F)(F)F (stereo unspecified) | 73.6% | 33.3* | 71.7* | 74.7% | -25.5
Cc1nc2ccccc2n1CC(O)COc1ccccc1Cl (stereo unspecified) | ? | 12.2 | -4.6 | ? | -74.1*
Cc1cc(N2CCN(c3ccccc3)CC2)nc2ccccc12 | 0.0% | 9.5 | 50.9 | 12.6% | 27.6
C[C@@H]1CN([C@H](C)CO)C(=O)c2cc(NC(=O)Nc3ccc(F)cc3)ccc2O[C@@H](C)CCCCO[C@H]1CN(C)Cc1ccc(C(=O)O)cc1 | · | · | · | · | -0.1
O=c1c2oc3ccccc3c2n(Cc2ccccc2)c(=O)n1Cc1ccc2c(c1)OCO2 | · | · | · | · | -33.0
CCN(CC)S(=O)(=O)c1cccc(C(=O)Nc2cc3oc4ccccc4c3cc2OC)c1 | ? | -3.6 | -1.0 | -22.6% | -37.3
COCC(=O)N1CCCC(CNS(=O)(=O)c2ccc(OC)cc2)C1 (stereo unspecified) | 10.4µM* | 2.5 | -5.0 | -0.5% | 42.3
CC(C)(C)n1nnnc1C(c1cccnc1)N(Cc1ccccc1)Cc1cccs1 (stereo unspecified) | 0.165µM* | -0.4 | -12.2 | 0.828µM* | -85.3*
CC(=O)c1cn(CC(=O)Nc2ccccc2Cl)c2ccccc12 | 148.2% | -1.2 | · | 4.2% | -37.9
SMILES | Pf growth 96h | CHX counter | Shiga inhibitor | Pf growth 48h | HCMV inh
Cc1ccc(Oc2ccc(S(=O)(=O)N3CCOCC3)cc2C(N)=O)c(-n2nc3ccccc3n2)c1 | ? | -5.8 | -5.1 | ? | -84.9*
Cc1cc(-c2cc(NC=O)c3ncc(-c4cccc(C(=O)NCCN(C)C)c4)n3c2)cc(C)c1O | · | · | · | · | 8.9
CCN(CC)C(=O)c1sc2c(c1C)c(=O)n(-c1ccc(C)c(C)c1)c(=O)n2Cc1cc(=O)n2c(C)cccc2n1 | · | · | · | · | 18.6
Cc1cccc2sc(NC(=O)CN(C)S(=O)(=O)c3ccc(Br)s3)nc12 | ? | 14.6 | 21.2 | 16.0% | -38.3
Cc1c(Cl)c(C(=O)NC2C3CC4CC(C3)CC2C4)nn1C (stereo unspecified) | ? | -2.8 | -5.2 | ? | -5.1
CC(=O)Nc1ccc(S(=O)(=O)N2CCN(Cc3cccc([N+](=O)[O-])c3)CC2)cc1 | 1.65µM* | -6.6 | -14.5 | -4.8% | -23.4
COCCn1c(C)cc(C(=O)COC(=O)c2c(C)nn(Cc3ccccc3)c2C)c1C | 6.7% | 1.3 | -3.4 | ? | -13.7
Cc1cc(C)nc(-n2nc(C)cc2NC(=O)CN2CCCC(C)C2)n1 (stereo unspecified) | 103.5% | -2.2 | -9.5 | ? | -39.8
O=C(CSc1nc(=O)[nH]c2c1CCCC2)NCc1ccc(F)cc1 | · | · | · | · | 9.9
CC(C)(C)NC(=O)C(c1ccccn1)N(C(=O)C1CSC(=O)C1)c1cccc(F)c1 (stereo unspecified) | 46.8% | -5.6 | -9.8 | 15.6% | -3.8
Cn1c(C(=O)N2CCCC(C(=O)NCCc3ccccc3)C2)cc2sccc21 (stereo unspecified) | 212.3% | 18.2* | 60.6* | ? | -97.3*
O=S(=O)(NCc1nc2ccccc2[nH]1)c1ccccc1 | 52.0% | 19.0 | 30.7* | 32.5% | -20.9
C/C(=N\Nc1ccc(S(N)(=O)=O)cc1[N+](=O)[O-])c1ccccc1O | 6.0% | -2.3 | -7.0 | -1.3% | -23.0
COc1ccc(C(NC(=O)c2ccc(F)cc2)c2ccccc2)cc1 (stereo unspecified) | ? | -0.1 | -3.0 | 5.4% | -6.6
COc1ccc(C(=O)NCC(O)COc2ccc(C(C)(C)C)cc2)cc1[N+](=O)[O-] (stereo unspecified) | 6.57µM* | 8.5 | -8.8 | -4.2% | ·
CC1(C(=O)Nc2ccc3c(c2)OCCO3)CN(S(C)(=O)=O)CC(=O)N1CCc1ccccc1 (stereo unspecified) | · | · | · | · | -4.7
CCOc1cc(/C=C/c2cccc[n+]2C)ccc1O | 8.28µM* | -0.3 | -1.9 | 9.28µM* | 42.1
Brc1ccc(OCCCN2CCOCC2)cc1 | 36.1% | 13.7* | 29.9 | · | 18.6
Cc1ccc(Cl)cc1Nc1nn2c(=O)c3ccc(C(=O)NCc4cccs4)cc3nc2s1 | · | · | · | · | -98.3*
C/C(=C\C(=O)c1ccccc1)Nc1ccc(O)cc1 | · | 89.1* | 173.7* | 106.6% | 87.0
COc1cccc(C(=O)NC(=S)NCc2ccco2)c1 | 3.7µM* | 22.9* | 40.3* | 70.4% | 17.4
Cc1ccc(-n2c(N)c(S(=O)(=O)c3ccccc3)c3nc4ccccc4nc32)cc1 | ? | 7.7 | -6.2 | 0.0% | ?
CN(Cc1ccccc1)C(=O)c1[nH]cnc1C(=O)NCc1ccccc1 | 34.4% | · | · | 5.0% | -61.3*
CC(C)/C=C/C(=O)N1CCC(N2CCC(C(=O)NCC3CCCO3)CC2)CC1 (stereo unspecified) | · | · | · | · | 7.5
COc1cc(O)ccc1C(=O)CCc1ccc(O)cc1 | ? | 11.9* | 16.1 | ? | -3.3

Assay outcomes: PubChem, National Center for Advancing Translational Sciences (NCATS)
